Measurements from PubChem BioAssay (NCATS).
Records with an inconclusive call do not appear. Active and inactive are the calls of the source. Unless noted, calls follow the shape of the dose curve; as a rule, active = well fitted curve in the direction sought with a large enough effect; inconclusive = small, poorly fitted or top-dose-only effect, or another doubt; inactive = no such curve, though single readings can be large; an effect the other way counts as inactive or inconclusive.

Key:
[1] = molecular target: Guanine nucleotide-binding protein G(i) subunit alpha-1 (Homo sapiens) (UniProt P63096); assay: qHTS Assay for Inhibitors of RGS12 GoLoco Motif Activity (Green Fluorophore) (AID 879);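 also: 0% = labeled peptide with Gαi1 and full inhibition = labeled peptide alone without protein; negative values mean loss of peptide binding seen as reduced polarization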
Guanine nucleotide-binding protein G(i) subunit alpha-1 (Homo sapiens), sequence (P63096 whole entry, looked up): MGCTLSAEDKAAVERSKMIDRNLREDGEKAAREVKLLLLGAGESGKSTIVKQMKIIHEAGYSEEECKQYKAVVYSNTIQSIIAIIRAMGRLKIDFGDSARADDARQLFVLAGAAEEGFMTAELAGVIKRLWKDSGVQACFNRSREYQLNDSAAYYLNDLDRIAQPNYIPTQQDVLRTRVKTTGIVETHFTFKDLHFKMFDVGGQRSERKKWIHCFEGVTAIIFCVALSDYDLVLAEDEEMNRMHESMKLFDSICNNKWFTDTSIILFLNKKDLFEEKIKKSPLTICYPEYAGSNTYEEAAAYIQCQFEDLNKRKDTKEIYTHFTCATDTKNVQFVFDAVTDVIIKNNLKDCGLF
Procedure, shortened: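 A drop in FITC polarization marked displacement of the FITC-tagged RGS12 GoLoco peptide (10 nM) from Gαi1 (50 nM). Compounds were incubated 10 min at room temperature in Tris pH 7.5 buffer containing 150 mM NaCl, 0.1 mM GDP and 0.05% NP40; unlabeled peptide titration served as control.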

[2] = molecular target: Cytochrome P450 3A4 (Homo sapiens) (UniProt P08684); assay: qHTS Assay for Inhibitors and Substrates of Cytochrome P450 3A4 (AID 884); also: nearly all actives have a fitted effect of over 50% in size; also: potency is read from the fitted curve at half-maximal effect
Cytochrome P450 3A4 (Homo sapiens), sequence (P08684 whole entry, looked up): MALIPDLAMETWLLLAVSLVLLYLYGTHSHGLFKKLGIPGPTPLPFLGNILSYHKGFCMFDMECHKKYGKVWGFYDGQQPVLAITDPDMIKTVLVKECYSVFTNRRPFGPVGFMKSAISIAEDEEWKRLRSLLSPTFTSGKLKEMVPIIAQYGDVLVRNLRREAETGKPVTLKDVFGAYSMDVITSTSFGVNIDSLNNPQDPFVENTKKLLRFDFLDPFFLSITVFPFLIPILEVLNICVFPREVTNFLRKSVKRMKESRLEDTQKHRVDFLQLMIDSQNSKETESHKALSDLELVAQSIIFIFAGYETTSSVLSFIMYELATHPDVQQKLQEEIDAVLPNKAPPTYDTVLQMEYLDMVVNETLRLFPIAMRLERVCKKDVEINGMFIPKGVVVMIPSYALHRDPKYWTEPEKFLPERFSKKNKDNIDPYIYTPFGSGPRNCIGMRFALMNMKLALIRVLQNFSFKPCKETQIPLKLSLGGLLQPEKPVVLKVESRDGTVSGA
Procedure, shortened: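 Luminescent readout of luciferin produced by CYP3A4 (20 nM) dealkylation of Luciferin-PPXE, 25 uM (its KM). NADPH-driven reaction ran 60 min at RT after 10 min compound preincubation; data scaled to 57 uM ketoconazole as 100% inhibition.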

[3] = qHTS Assay for Identification of Small Molecule Antagonists for NFkB Signaling Pathway (AID 895; active = well fitted inhibition curve with a large enough effect in the signal ratio, with a control signal flat, not every such curve was filed as active; the % refers to the signal ratio; also: % is scaled to controls: 0 for no effect and ±100 for the full control effect)
Procedure, shortened: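 NFkB-bla ME-180 cervical carcinoma cells with beta-lactamase reporter under NFkB response element; compounds added, then TNF alpha at 10 pM final (EC50), 5 h at 37 C. LiveBLAzer substrate 2 h, room temperature; emission 460/530 nm at 405 nm excitation.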

[4] = Confirmation and Secondary Assay for Modulators of Hemoglobin Beta Chain Splicing at IVS2 654 locus (AID 910);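 also: per-well total GFP intensity by laser scanning cytometry after 2-day treatment; % of control where 0% means no effect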
Procedure, shortened: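 HeLa cells stably carrying EGFP interrupted by mutant beta-globin IVS2-654 intron (CMV-driven) were treated with compound for 2 days at 37C; corrected splicing was scored as total peak GFP intensity per well (488 nm excitation, 500-520 nm emission).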

[5] = qHTS Assay for Identification of Small Molecule Agonists for Thrombopoietin (TPO) Signaling Pathway (AID 917); also: % is scaled to controls: 0 for no effect and ±100 for the full control effect
Procedure, shortened: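 Luciferase reporter (Glycoprotein IIb promoter) in IL-3-deprived Ba/F3 cells carrying human TPO receptor; compounds co-added with 26 pM TPO, incubated 24 h, 37 C. Steadylite luminescence measured after 10 min.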

[6] = molecular target: Pyruvate kinase (Leishmania mexicana) (UniProt Q27686); assay: qHTS Validation Assay for Inhibitors of Leishmania Mexicana Pyruvate Kinase (AID 945);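 also: 0% = DMSO only neutral control wells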
Pyruvate kinase (Leishmania mexicana), sequence (Q27686 2-499 E452W): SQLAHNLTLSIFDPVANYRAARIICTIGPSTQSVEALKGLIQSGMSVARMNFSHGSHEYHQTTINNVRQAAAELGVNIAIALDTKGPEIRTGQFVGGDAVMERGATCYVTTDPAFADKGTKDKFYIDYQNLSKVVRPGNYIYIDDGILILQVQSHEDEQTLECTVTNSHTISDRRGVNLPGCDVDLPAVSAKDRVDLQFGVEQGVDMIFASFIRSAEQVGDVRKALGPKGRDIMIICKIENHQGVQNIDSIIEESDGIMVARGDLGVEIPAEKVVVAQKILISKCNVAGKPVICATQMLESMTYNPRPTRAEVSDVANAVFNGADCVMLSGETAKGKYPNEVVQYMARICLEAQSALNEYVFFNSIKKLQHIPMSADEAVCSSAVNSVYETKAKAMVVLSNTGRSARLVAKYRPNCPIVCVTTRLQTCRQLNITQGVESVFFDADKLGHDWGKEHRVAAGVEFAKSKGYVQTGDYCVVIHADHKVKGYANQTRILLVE
Procedure, shortened: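 Substrate mix (0.5 mM PEP, 0.1 mM ADP, 7 mM MgCl2, 50 mM KCl, pH 7.2 imidazole) received compound by pin tool, then 0.2 nM LmPYK E451W. After 1 h at room temperature, PKLight was added and luminescence measured.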

[7] = molecular target: Pyruvate kinase PKM (Homo sapiens) (UniProt P14618); assay: qHTS Assay for Activators of Human Muscle Pyruvate Kinase (AID 954; active = well fitted curve in the direction sought with a large enough effect, not every such curve was filed as active;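 also: 0% = uninhibited enzyme and -100% = no enzyme or full thiadiazolimine inhibition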)
Pyruvate kinase PKM (Homo sapiens), sequence (P14618 whole entry, looked up): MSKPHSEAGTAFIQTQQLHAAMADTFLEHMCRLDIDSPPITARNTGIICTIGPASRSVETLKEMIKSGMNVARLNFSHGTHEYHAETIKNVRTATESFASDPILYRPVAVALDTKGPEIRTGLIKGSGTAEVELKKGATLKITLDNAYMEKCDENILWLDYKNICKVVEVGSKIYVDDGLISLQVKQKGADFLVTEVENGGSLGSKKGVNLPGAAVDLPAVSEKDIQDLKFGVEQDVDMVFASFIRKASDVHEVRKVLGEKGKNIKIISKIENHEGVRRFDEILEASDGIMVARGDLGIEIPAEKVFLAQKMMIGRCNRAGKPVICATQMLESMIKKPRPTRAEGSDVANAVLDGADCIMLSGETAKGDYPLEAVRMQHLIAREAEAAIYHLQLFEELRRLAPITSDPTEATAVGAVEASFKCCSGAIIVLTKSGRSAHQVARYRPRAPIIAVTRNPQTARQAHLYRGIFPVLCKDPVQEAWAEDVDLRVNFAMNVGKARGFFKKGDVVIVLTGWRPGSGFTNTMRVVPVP
Procedure, shortened: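 ATP production by PKM2 detected via luciferase luminescence after 1 h room-temperature reaction (0.1 nM enzyme, PEP at Km 0.5 mM, ADP 0.1 mM, pH 7.2 imidazole buffer). Inhibition scaled to no-enzyme control; activation referenced to 0.3 nM enzyme wells.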

[8] = molecular target: Muscarinic acetylcholine receptor M1 (Rattus norvegicus) (UniProt P08482); assay: qHTS Assay for Antagonists of Acetylcholine Muscarinic M1 Receptor: Kinetic Measurement of Intracellular Calcium Response (AID 943);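 also: Fluo-4 calcium signal as peak divided by basal fluorescence over 4 min; series mostly up to about 35 µM; nearly all actives have a fitted effect of over 75% in size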
Muscarinic acetylcholine receptor M1 (Rattus norvegicus), sequence (P08482 whole entry, looked up): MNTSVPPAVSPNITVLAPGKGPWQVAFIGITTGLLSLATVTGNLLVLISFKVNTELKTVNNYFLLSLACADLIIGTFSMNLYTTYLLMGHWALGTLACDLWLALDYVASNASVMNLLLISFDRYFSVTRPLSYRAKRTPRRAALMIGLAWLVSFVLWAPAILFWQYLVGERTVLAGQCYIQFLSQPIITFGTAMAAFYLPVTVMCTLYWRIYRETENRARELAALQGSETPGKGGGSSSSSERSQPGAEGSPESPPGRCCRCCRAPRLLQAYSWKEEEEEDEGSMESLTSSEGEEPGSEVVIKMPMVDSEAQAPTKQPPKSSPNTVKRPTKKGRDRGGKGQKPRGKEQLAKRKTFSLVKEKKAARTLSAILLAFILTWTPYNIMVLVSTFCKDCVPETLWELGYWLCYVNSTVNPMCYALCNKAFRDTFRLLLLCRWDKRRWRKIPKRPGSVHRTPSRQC
Procedure, shortened: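 Antagonism measured as reduction of carbachol-evoked (EC80, 100 nM final) calcium flux in rat M1-CHO cells after 10 min compound exposure. Fluo-4 signal read kinetically; ratio of maximal to basal fluorescence.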

[9] = molecular target: Muscarinic acetylcholine receptor M1 (Rattus norvegicus) (UniProt P08482); assay: qHTS Assay for Antagonists of Acetylcholine Muscarinic M1 Receptor: Measurement of IP-One Response (AID 944); also: nearly all actives have a fitted effect of over 75% in size
Procedure, shortened: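 IP1 accumulation measured via TR-FRET between d2-IP1 and Eu-cryptate anti-IP1 antibody after carbachol (200 nM, EC80) stimulation for 30 min; rat M1-transfected CHO cells received compound 10 min before agonist.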

[10] = molecular target: Cytochrome P450 2C9 (Homo sapiens) (UniProt P11712); assay: qHTS Assay for Inhibitors and Substrates of Cytochrome P450 2C9 (AID 883); also: nearly all actives have a fitted effect of over 60% in size; also: potency is read from the fitted curve at half-maximal effect
Cytochrome P450 2C9 (Homo sapiens), sequence (P11712 whole entry, looked up): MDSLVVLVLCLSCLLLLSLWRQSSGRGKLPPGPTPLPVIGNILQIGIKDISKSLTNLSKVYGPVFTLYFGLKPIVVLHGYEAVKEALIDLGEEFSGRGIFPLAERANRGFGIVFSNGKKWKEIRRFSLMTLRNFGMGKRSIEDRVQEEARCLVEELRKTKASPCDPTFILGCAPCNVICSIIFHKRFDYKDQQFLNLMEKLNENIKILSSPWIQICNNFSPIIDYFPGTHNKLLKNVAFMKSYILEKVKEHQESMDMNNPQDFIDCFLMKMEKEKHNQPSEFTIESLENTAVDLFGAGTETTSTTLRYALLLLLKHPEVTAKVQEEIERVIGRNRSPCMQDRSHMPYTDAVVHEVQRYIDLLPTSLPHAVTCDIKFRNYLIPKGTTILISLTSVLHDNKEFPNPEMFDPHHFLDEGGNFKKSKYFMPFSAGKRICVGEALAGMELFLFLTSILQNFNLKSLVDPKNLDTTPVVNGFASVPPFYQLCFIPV
Procedure, shortened: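 A luminogenic readout tracked human CYP2C9 (10nM) converting deoxyluciferin (100uM, at KM) in 25mM KPO4 during 60 min at 37C with regenerated NADPH. Values normalized to 57uM sulphaphenazole as complete inhibition.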

[11] = molecular target: Cytochrome P450 3A4 (Homo sapiens) (UniProt P08684); assay: qHTS Assay for Activators of Cytochrome P450 3A4 (AID 885); also: nearly all actives have a fitted effect of over 65% in size; also: potency is read from the fitted curve at half-maximal effect
Procedure, shortened: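 Luminescent readout of luciferin formed from 25 uM Luciferin-PPXE (KM level) by 20 nM CYP3A4 in 200 mM KPO4, with 60 min NADPH-driven reaction at room temperature after 10 min compound exposure. Ketoconazole (57 uM) defined 100% inhibition.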

[12] = qHTS Assay for Identification of Small Molecule Agonists for Hypoxia Response Element Signaling Pathway (AID 914; active = well fitted activation curve with a large enough effect in the signal ratio, with a control signal flat, not every such curve was filed as active; the % refers to the signal ratio; also: % of control where 0% means no effect); conditions: ME-180 (cervical carcinoma) HRE-bla reporter, beta-lactamase ratio, CoCl2, 17 h; stronger effect = higher value
Procedure, shortened: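 Read-out: CCF4 FRET ratio of 460nm to 530nm emission (excitation 405nm) after 2.5 hours at room temperature, taken from HRE-bla ME-180 cells that had been exposed to compound and EC50 CoCl2 for 17 hours.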

[13] = molecular target: Cytochrome P450 2C19 (Homo sapiens) (UniProt P33261); assay: qHTS Assay for Inhibitors and Substrates of Cytochrome P450 2C19 (AID 899); also: nearly all actives have a fitted effect of over 60% in size; also: potency is read from the fitted curve at half-maximal effect
Cytochrome P450 2C19 (Homo sapiens), sequence (P33261 whole entry, looked up): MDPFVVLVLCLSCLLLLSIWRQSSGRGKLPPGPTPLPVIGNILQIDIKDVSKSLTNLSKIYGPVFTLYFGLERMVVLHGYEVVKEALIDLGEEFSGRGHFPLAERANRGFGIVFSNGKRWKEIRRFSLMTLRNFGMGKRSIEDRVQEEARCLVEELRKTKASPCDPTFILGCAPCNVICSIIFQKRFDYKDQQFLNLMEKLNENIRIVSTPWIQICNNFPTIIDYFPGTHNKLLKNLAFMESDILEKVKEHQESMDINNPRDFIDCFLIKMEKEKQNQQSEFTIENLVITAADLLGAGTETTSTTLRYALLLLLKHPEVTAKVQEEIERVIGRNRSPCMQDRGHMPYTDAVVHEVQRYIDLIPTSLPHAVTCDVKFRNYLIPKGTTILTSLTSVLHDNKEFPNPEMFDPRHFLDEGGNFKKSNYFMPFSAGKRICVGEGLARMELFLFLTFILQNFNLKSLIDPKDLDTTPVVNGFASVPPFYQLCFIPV
Procedure, shortened: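 NADPH-dependent conversion of Luciferin-H EGE (10uM, at KM) by 5nM enzyme in 50mM KPO4, 60 min at 37C following 10 min compound preincubation. Stopped with luciferin detection buffer; luminescence read after 20 min.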

[14] = Cellular Toxicity (caspase-3) NIH 3T3 (AID 666);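 also: caspase signal read after 16 h compound exposure; 0% = DMSO basal and 100% = 100 µM tamoxifen stimulation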
Procedure, shortened: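 Caspase-Glo 3/7 luminescence reported caspase activation in 1000 NIH 3T3 cells/well after 16 h compound exposure at 37 C. DMSO set basal and 100 uM tamoxifen set 100% stimulation; concentration-response modeled with the Hill equation for AC50.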

[15] = Cellular Toxicity (caspase-3) Renal Proximal Tubule (AID 667);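 also: cells exposed to compound for 16 hours at 37 °C before detection; 0% = DMSO basal and 100% = 10 µM staurosporine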
Procedure, shortened: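 Caspase 3/7 activation measured by luminescent aminoluciferin release in primary rat proximal tubule cells after 16 hr compound exposure at 37 °C. AC50 from Hill-fitted concentration-response, scaled between DMSO and 10 uM staurosporine.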

[16] = Cell Viability - LYMP2-001 (AID 921); also: nearly all actives have a fitted effect of over 70% in size; also: potency is read from the fitted curve at half-maximal effect
Procedure, shortened: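 Cellular ATP loss read by luciferase luminescence after 24 h compound exposure at 37 C in complete medium. LYMP2-001 lymphoblastoid cells, 2500/well; qHTS concentration-response data fitted with Hill equation for AC50.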

[17] = MultiTox-Fluor Cytotoxicity Assay - LYMP1-001 - Dead Cells (AID 946); also: potency is read from the fitted curve at half-maximal effect
Procedure, shortened: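 Cytotoxicity as increased dead-cell protease fluorescence (bis-AAF-R110, 485/520 nm), read 60 min after MultiTox-Fluor reagent. Human lymphoblastoid line exposed 16 h; Hill-fitted AC50, with DMSO as 0% and 15 uM tetraoctylammonium bromide as 100%.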

[18] = MultiTox-Fluor Cytotoxicity Assay - LYMP1-001 - Live Cells (AID 947); also: potency is read from the fitted curve at half-maximal effect
[19] = Cell Viability - LYMP1-002 - Assay at 16 hr (AID 948); also: potency is read from the fitted curve at half-maximal effect
Procedure, shortened: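 ATP luminescence (CellTiter-Glo) was measured after 16 hr compound exposure at 37 C of 2500 lymphoblastoid LYMP1-002 cells per well. Concentration-response curves were fitted with the Hill equation to give AC50.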

[20] = molecular target: Cytochrome P450 2D6 (Homo sapiens) (UniProt P10635); assay: qHTS Assay for Inhibitors and Substrates of Cytochrome P450 2D6 (AID 891);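 also: luciferin methyl ether substrate demethylated by CYP2D6 with NADPH regeneration; % is scaled to controls: 0 for no effect and ±100 for the full control effect; nearly all actives have a fitted effect of over 60% in size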
Cytochrome P450 2D6 (Homo sapiens), sequence (P10635 whole entry, looked up): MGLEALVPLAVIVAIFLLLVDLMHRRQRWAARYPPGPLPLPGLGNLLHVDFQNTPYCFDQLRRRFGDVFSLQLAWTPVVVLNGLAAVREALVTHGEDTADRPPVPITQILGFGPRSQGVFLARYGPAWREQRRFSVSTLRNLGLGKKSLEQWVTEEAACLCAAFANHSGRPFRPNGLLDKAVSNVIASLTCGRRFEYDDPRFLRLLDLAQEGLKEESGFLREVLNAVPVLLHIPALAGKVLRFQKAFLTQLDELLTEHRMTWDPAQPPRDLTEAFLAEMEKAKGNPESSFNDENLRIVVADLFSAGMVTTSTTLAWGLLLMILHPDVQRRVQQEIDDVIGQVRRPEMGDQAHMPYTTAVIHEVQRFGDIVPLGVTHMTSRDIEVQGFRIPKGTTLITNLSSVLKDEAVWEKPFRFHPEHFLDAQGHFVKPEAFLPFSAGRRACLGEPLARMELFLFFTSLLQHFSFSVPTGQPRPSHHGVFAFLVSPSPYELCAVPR
Procedure, shortened: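 Luminescent read-out of luciferin formed by 5 nM human CYP2D6 demethylating 30 uM Luciferin-ME EGE (Km level) over 60 min at room temperature after NADPH regeneration addition. Data normalized to full inhibition by 1.43 uM quinidine.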

COC(=O)C1=CCCN(C)C1
inactive: outcome [1] | Potency [2] | outcome [3] | outcome [4] | outcome [5] | outcome [6] | outcome [7]

C[C@H](N)[C@H](O)c1ccc(O)c(O)c1
inactive: outcome [1] | Potency [8] | Potency [9] | outcome [6] | outcome [7]

c1ccc2nc(N3CCNCC3)ccc2c1
inactive: outcome [1] | Potency [10] | Potency [11] | outcome [4] | activation [12] -4.77% | outcome [5] | outcome [6] | outcome [7]

CCCCCCCCC(=O)NCc1ccc(O)c(OC)c1
inactive: outcome [1] | Potency [11] | outcome [3] | outcome [4] | outcome [5] | Potency [8] | outcome [6] | outcome [7]
active: Potency [10] 3.16 µM

Oc1ccc(Cl)cc1Sc1cc(Cl)ccc1O
active: Potency [10] 0.398 µM | Potency [13] 0.0794 µM

CN(C)C(=S)SSC(=S)N(C)C
inactive: outcome [14] | outcome [15] | Potency [11] | outcome [4]
active: Potency [2] 15.8 µM | Potency [16] 0.158 µM | Potency [17] 0.794 µM | Potency [18] 39.8 µM | Potency [19] 20 µM

CCC(=O)O[C@H]1CC[C@H]2[C@@H]3CCC4=CC(=O)CC[C@]4(C)[C@H]3CC[C@]12C
inactive: Potency [2]

CCCCCCCCCCCC[N+](C)(C)CCOc1ccccc1
active: Potency [16] 31.6 µM | Potency [18] 25.1 µM | Potency [19] 15.8 µM
inactive: outcome [15]

O=C(O)c1nn(Cc2ccc(Cl)cc2Cl)c2ccccc12
inactive: outcome [1] | Potency [20] | Potency [13] | outcome [5] | Potency [8] | Potency [9] | outcome [6] | outcome [7]

NC(=O)CN1CCCC1=O
inactive: outcome [1] | Potency [2] | outcome [4] | outcome [5] | outcome [6] | outcome [7]

Oc1c(Br)cc(Br)cc1Br
inactive: outcome [14] | outcome [15] | Potency [2] | Potency [16] | Potency [17] | Potency [18] | Potency [19]
active: Potency [11] 15.8 µM
